# Reference: PubChem BioAssay (Tox21)
# The source made the active and inactive calls. Calls follow the shape of the dose curve; as a rule, active = well fitted curve in the direction sought with a large enough effect in the repeat runs; inconclusive = weak or mixed curves; inactive = flat fitted curve, though single readings scatter. Residues, ends and D or L forms follow the SMILES beside them.
# Test: qHTS assay to test for compound auto fluorescence at 590 nm (red) in HEK293 cell free culture (AID 720683)
# Settings: cell-free medium autofluorescence, Ex540/Em590 red; series mostly up to 91.3 µM
# Excerpt: U.S. Tox21 Program National Center for Advancing Translational Sciences [NCATS] NIH Chemical Genomics Center [NCGC] U.S. Environmental Protection Agency [EPA] National Institutes of Environmental Health Sciences [NIEHS] National Toxicology Program [NTP] U.S. Food and Drug Administration [FDA] Tox21 Assay Overview: Compound auto fluorescence often interferes with screening of the compound library against various biological targets and signaling pathways. Some of these compounds may have fluorophoric properties. Such properties may interfere with the assay outputs resulting in false positives and/or negatives. To decrease such complications and ensure the compound activities are relevant in terms of biological response, the Tox21 10K compound library was screened for auto fluorescence. From the fluorophores used as reporter signals in our screening assays, the auto fluorescence equivalencies of compounds against three fluorophores have been evaluated: Triamterene, Fluorescein and Rose Bengal sodium for blue, green and red fluorescence, respectively. The fluorescence intensities were measured using Excitation/Emission wavelengths at 405/460nm, 485/535nm and 540/590nm for blue, green and red labels, respectively. This assay includes the red fluorescence data.
# Tox21 Assay Protocol Summary: 5 uL of culture medium (DMEM containing 10% FBS) per well was dispensed into black wall/clear bottom 1536-well plates using a Multidrop Combi Dispenser (ThermoFisher Scientific, Waltham, MA). After 23 nL compound or DMSO vehicle was transferred into assay plate by a pintool work station (Kalypsys, San Diego, CA), fluorescence intensities in the assay plates were measured by an Envision (PerkinElmer, Shelton, CT) plate reader using three labels for measuring blue, green and red fluorescence at […] 460, 535 and 590nm respectively.
row,Structure (SMILES),outcome
1,Nc1ccc(S(=O)(=O)Nc2nccs2)cc1,inactive
2,CCCN(CCC)S(=O)(=O)c1ccc(C(=O)O)cc1,inactive
3,O=C(c1ccccc1)c1ccccc1,inactive
4,Oc1ccc(/C=C/c2cc(O)cc(O)c2)cc1,inactive
5,O=C(O)CS,inactive
6,NNC(=O)c1ccncc1,inactive
7,NC(=O)c1ccccc1O,inactive
8,CCCCCCCCCCCCCCCC(=O)O,inactive
9,Cc1cc(=O)[nH]c(=S)[nH]1,inactive
10,OCCc1ccccc1,inactive
11,COC(=O)[C@H](Cc1ccccc1)NC(=O)[C@@H](N)CC(=O)O (H-Asp-Phe-OMe),inactive
12,NC(N)=NC(=O)c1nc(Cl)c(N)nc1N,inactive
13,O=C(O)c1[nH]n(-c2ccc(S(=O)(=O)O)cc2)c(=O)c1N=Nc1ccc(S(=O)(=O)O)cc1,inactive
14,Cc1cn([C@H]2C[C@H](N=[N+]=[N-])[C@@H](CO)O2)c(=O)[nH]c1=O,inactive
15,C1N2CN3CN1CN(C2)C3,inactive
16,O=C(O)C(=O)O,inactive
17,Cc1ccc(C)c(OCCCC(C)(C)C(=O)O)c1,inactive
18,CC(=O)NS(=O)(=O)c1ccc(N)cc1,inactive
19,CC(O)CO (stereo not given),inactive
20,CC(C)[C@@H]1CC[C@@H](C)C[C@H]1O,inactive

row,Structure (SMILES),outcome
1,Cn1c(=O)c2[nH]cnc2n(C)c1=O,inactive
2,Nc1ccn([C@H]2CC[C@@H](CO)O2)c(=O)n1,inactive
3,O=C(C1CCCCC1)N1CC(=O)N2CCc3ccccc3C2C1 (stereo not given),inactive
4,NS(=O)(=O)c1cc(C(=O)O)c(NCc2ccco2)cc1Cl,inactive
5,O=C(O)CCCCCCCC(=O)O,inactive
6,CCCCC1C(=O)N(c2ccccc2)N(c2ccccc2)C1=O,inactive
7,Cc1noc(NS(=O)(=O)c2ccc(N)cc2)c1C,inactive
8,O=NO,inactive
9,CCCCC(CC)COC(=O)/C=C/c1ccc(OC)cc1 (stereo not given),inactive
10,O=C(O)c1cc(N=Nc2ccc(S(=O)(=O)Nc3ccccn3)cc2)ccc1O,inactive
11,NC(N)=O,inactive
12,CCCC(O)C(CC)CO (stereo not given),inactive
13,COc1c2occc2cc2ccc(=O)oc12,inactive
14,N=C(N)c1ccc(OCCCCCOc2ccc(C(=N)N)cc2)cc1,inactive
15,CCCNC(=O)NS(=O)(=O)c1ccc(Cl)cc1,inactive
16,O=S(=O)(O)NC1CCCCC1,inactive
17,CCCCOC(=O)CC(CC(=O)OCCCC)(OC(C)=O)C(=O)OCCCC,inactive
18,Cc1ccc(S(=O)(=O)NC(=O)NN2CCCCCC2)cc1,inactive
19,NC(=O)NC1NC(=O)NC1=O (stereo not given),inactive
20,COc1ccc2[nH]cc(CCNC(C)=O)c2c1,inactive
